Hits are enriched below; roughly 7.8% of the tested compounds scored in any of these assays.
Lassa entry inh – Lassa virus entry inhibition; Lassa virus pseudotype entry inhibition, cell reporter; AID 540256; 1.2% of 300,000 active; Potency, µM (highest dose often 37.9 µM), for inactives: top-dose activity change, negative = inhibition, actives largely listed as inhibitors; calls by dose curve; tested in HEK293 cells; note: potency is the fitted concentration of half-maximal effect; nearly all actives have a fitted effect of over 50% in size
Vaccinia Venus – vaccinia inhibition (Venus reporter); AID 720580; Vaccinia virus Venus reporter expression, fluorescence; Potency, µM (highest dose often 36.5 µM), without a hit: top-dose activity change, negative = inhibition, most hits filed as inhibitors; 0.46% of 330,000 active; calls by dose curve; tested in A549 cells; note: potency is the fitted concentration of half-maximal effect; nearly all actives have a fitted effect of over 30% in size
MARV entry inh – inhibitors of Marburg virus binding or cell entry | AID 540276 | 1.8% of 300,000 active | Potency, µM (titrated, usually from 37.8 µM), without a hit: at the highest dose activity change, negative = inhibition, most hits filed as inhibitors | Marburg virus pseudotyped entry inhibition, cell reporter; calls by dose curve; tested in HEK293 cells; note: potency is the fitted concentration of half-maximal effect
Vaccinia mCherry – vaccinia inhibition (mCherry reporter); Vaccinia virus mCherry reporter infection, fluorescence; Potency, µM (top dose mostly 36.5 µM), for inactives: at the highest dose activity change, negative = inhibition, hits mostly inhibitors; 0.63% of 310,000 active; AID 720579; calls by dose curve; tested in A549 cells; note: potency is the fitted concentration of half-maximal effect; nearly all actives have a fitted effect of over 35% in size
HCMV antiviral – inhibitors of human cytomegalovirus | HFF cells, HCMV-luciferase reporter, 72 h; active compounds read low | activity change, negative = inhibition, % at 57.5 µM | 4.5% of 410,000 active | AID 1259415; in the data active = activity change below about -60%; inconclusive = no clear call, values can overlap the other calls; inactive = above about -39%
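Screen run at 2 compound doses on HFFs infected with reporter HCMV, MOI 1 PFU/cell. Luciferase activity from cell lysates at 72 h post infection gave inhibition relative to buffer-only and Salinomycin wells.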
HCV inh – inhibitors of hepatitis C virus infection | Huh7.5.1 HCVcc-Cre infection, luciferase reporter, 44 h | Potency, µM (highest dose often 41.8 µM), inactives show top-dose activity change, negative = inhibition, most hits filed as inhibitors | 3.4% of 340,000 active | AID 651820; active = well fitted inhibition curve with a large enough effect; inconclusive = small, poorly fitted or top-dose-only effect, or another doubt; inactive = no such curve, though single readings can be large or run the other way; note: potency is the fitted concentration of half-maximal effect
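Infectious HCVcc-Cre (~0.5 moi) was added to cells just after compound, with cells seeded 4 h earlier at 1,000 per well. Luciferase activity after 44 h culture reported infection; substrate was incubated 15 min at room temperature before reading.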
An asterisk follows results filed as active; i = inactive; ? = inconclusive; nt = no result shown; [ ] = remark or other dose. % is set by controls: 0 for no effect and ±100 for the full control effect.

SMILES | Lassa entry inh | Vaccinia Venus | MARV entry inh | Vaccinia mCherry | HCMV antiviral | HCV inh
Cc1ccc(C)c(CN2C(=O)c3ccccc3S(=O)(=O)c3ccc(C(=O)N4CCN(Cc5ccccc5)CC4)cc32)c1 | -7%[46.1 µM] | -10% | 25%[46.1 µM] | -16% | 23 | nt
O=C(NCCc1ccccc1)c1ccc(NC(=O)c2cccnc2)cc1 | nt | nt | nt | nt | 11 | -3%
Cc1c(C(c2ccc(C(=O)O)cc2)c2c(C)n(C)n(-c3ccccc3)c2=O)c(=O)n(-c2ccccc2)n1C | ? | -2% | -13% | -14% | 9 | 3.5µM*
COc1ccccc1NS(=O)(=O)c1cc(NC(=O)c2cccs2)ccc1N1CCCC1 | 12µM* | -17% | ? | -26% | ? | ?
COc1ccc(CNc2cccc3[nH]c(C(F)(F)F)nc23)cc1 | 20%[46.1 µM] | -6% | -18%[46.1 µM] | ? | -28 | 3.2µM*
Cc1ccc(C(=O)NCCc2nnc3n2CCN(Cc2ccc4ccccc4c2)CC3)c(C)c1 | nt | -16% | nt | i | nt | nt
O=Cc1s/c(=N\S(=O)(=O)c2ccccc2)n(CCCCl)c1Cl | ? | ? | ? | ? | -108* | 4.5µM*
CC(C)(C)OC(=O)NCCCCCc1cn([C@@H](CO)C(=O)NCCCCCCCCCCC(=O)N2CCN(C(=O)OC(C)(C)C)CC2)nn1 | nt | ? | nt | ? | -95* | ?
Cc1ccc(C)c(OCC(=O)Nc2ccccc2N2CCCC2)c1 | 4%[46.1 µM] | -21% | ? | ? | -19 | -10%
Cc1ccccc1-c1noc(-c2ccccc2OCC(=O)Nc2cccc([N+](=O)[O-])c2)n1 | 2%[46.1 µM] | -7% | -16%[46.1 µM] | -3% | 17 | nt
CN(C(=O)Nc1cn(C)c(=O)c2ccccc12)c1ccccc1 | 1%[46.1 µM] | 9% | nt | 19% | 13 | nt
COc1ccc(-c2ccnc3c2c(=O)n(C)c(=O)n3C)cc1OC | 13%[46.1 µM] | -1% | 3%[46.1 µM] | -7% | -6 | nt
COc1ccc(C(CC(=O)c2ccccc2)S(=O)(=O)c2ccc(C)cc2)cc1 (centres undefined) | -3% | nt | 1% | nt | -105* | ?
COc1ccc(-c2nc(CCl)cs2)cc1 | nt | nt | nt | nt | -36 | -4%
CCOC(=O)COc1ccc(CC)cc1C(=O)c1ccn2nc(-c3ccc(F)cc3)cc2n1 | 20%[46.1 µM] | -14% | ? | -17% | 10 | nt
COc1ccc(-c2nc(CCl)cs2)cc1OC | -6% | -23% | 23%[46.1 µM] | -2% | 35 | 11µM*
CCn1c(CCNC(=O)c2ccc(Cl)c(Cl)c2)nnc1SCCOc1ccc(OC)cc1 | 7% | nt | -25% | nt | -65* | -19%
CCN(CC)CCN(C(=O)c1cc2ccccc2cc1OC)c1nc2ccc(OC)cc2s1 | nt | nt | nt | nt | -26 | 11µM*
COc1ccc(-c2noc(N3CCC(C(=O)Nc4ccccc4Cl)CC3)n2)cc1 | nt | -29% | nt | i | -9 | -4%
COc1ccc(Cn2c(=O)oc3ccc(C)cc32)cc1OC | ? | nt | ? | nt | -95* | 14µM*
CCOc1ccc(Cl)cc1CSc1n[nH]c(CC)n1 | 4% | nt | -2% | nt | -34 | 11µM*
Cc1cc(C)c(NS(=O)(=O)c2cc(-c3cnc(C4CC4)o3)ccc2C)c(C)c1 | -17%[46.1 µM] | -4% | nt | -8% | -13 | nt
COc1ccc(/C=C2\CCc3ccccc3C2=O)cc1Cn1cccn1 | ? | nt | 18µM* | nt | ? | ?
C/C(=N\Nc1nc2ccccc2s1)c1ccc2c(c1)OCO2 | ? | -13% | -9% | i | 117 | ?
CCOC(=O)c1ccc(NC(=O)CNNC(=O)COc2ccccc2C)cc1 | nt | nt | nt | nt | -2 | -3%
SMILES | Lassa entry inh | Vaccinia Venus | MARV entry inh | Vaccinia mCherry | HCMV antiviral | HCV inh
COc1cccc(C2(CC(=O)N3CCC(c4nc5ccccc5o4)CC3)CC(=O)N(C)C2=O)c1 (centres undefined) | nt | -11% | nt | -17% | nt | nt
COc1ccc(-c2csc(N(C)C(=O)c3ccco3)n2)cc1 | -13% | -6% | 10% | -19% | 13 | 5%
CC(=O)c1ccc(N2CCN(C(=O)C3CCN(S(=O)(=O)c4ccc5c(c4)CC(C)N5C(C)=O)CC3)CC2)cc1 (centres undefined) | nt | nt | nt | nt | 12 | ?
O=C(Nc1ccc(F)c(Cl)c1)C1CCN(S(=O)(=O)c2ccc3c(c2)CCCN3C(=O)C2CCC2)CC1 | ? | -19% | nt | -18% | -38 | nt
CCOc1ccccc1/C=N/NC(=O)c1c(C)nc2ccc(Br)cn12 | nt | nt | nt | nt | 7 | -22%
Cc1ccc(C)c(NC(=O)CSc2nc(=O)n(Cc3ccncc3)c3c2CCC3)c1 | 2%[46.1 µM] | -7% | nt | -19% | 3 | nt
Cc1cc(C(=O)NCC2CCC3(CCN(Cc4ccc(-c5ccccc5)cc4)CC3)O2)n(C)n1 (centres undefined) | nt | -15% | nt | -20% | nt | nt
C=CC[n+]1c(-c2ccc(Cl)cc2Cl)csc1Nc1ccc(NC(C)=O)cc1 | 2.8µM* | -10% | 3.2µM* | ? | -94* | ?
Cc1ccc(NS(=O)(=O)c2cc(Br)cc3c2N(C(=O)C2CC2)CC3)cc1C | ? | ? | nt | ? | -75* | nt
Cc1nn(Cc2ccccc2Cl)c(C)c1C(=O)Nc1nnc(C2CC2)s1 | ? | -13% | 0.89µM* | ? | -90* | -13%
Cc1[nH]n2c(=O)cc(-c3ccc([N+](=O)[O-])cc3)nc2c1-c1ccccc1 | ? | -14% | ? | -16% | 42 | 10µM*
COc1ccc(OC)c(NC(=O)c2c(C)oc3ncnc(N4CCOCC4)c23)c1 | 17%[46.1 µM] | -8% | nt | i | 27 | nt
COc1ccc(Cl)cc1-c1ccc2c(c1)COCC(=O)N2C | nt | nt | nt | nt | 0 | nt
Cc1cc2ccccc2c[n+]1C1CCCCC1 | nt | -39% | nt | -25% | nt | nt
Cc1cccc(CNCCc2c[nH]c3ccccc23)c1 | ? | -29% | 10µM* | ? | -99* | ?
CC(Oc1ccc(F)cc1)C(=O)Nc1nc(-c2ccc(F)cc2)ns1 (centres undefined) | 2%[46.1 µM] | -19% | 8%[46.1 µM] | -6% | -94* | nt
COC(=O)C1=C(c2ccc(OC(F)(F)F)cc2)C[C@@H]2CC[C@H]1N2C(=O)N1CCCC1 | nt | ? | nt | -14% | ? | 13µM*

Source: PubChem (National Center for Advancing Translational Sciences (NCATS))
